# PubChem BioAssay (NCATS)
# Where “and” joins values, the source holds several entries; their conditions need not be identical. Equal entries are not always repeated. Results filed as inconclusive are left out. Entries that show only a call come without a potency. The source holds several records for some structures; these can differ, active in one and inactive in another. Calls of active or inactive are those of the source. Unless noted, the call rests on the fitted dose curve; in most records, active means well fitted curve in the direction sought with a large enough effect; inconclusive means small, poorly fitted or top-dose-only effect, or another doubt; inactive means no such curve, though single readings can be large; an effect the other way counts as inactive or inconclusive.
# Key:
# [1] = Primary qHTS for inhibitors of nuclear receptor binding SET domain protein 2 (NSD2) in an isogenic RCH-ACV NSD2 p.E1099K mutant (9B) (AID 1645876); conditions: RCH-ACV NSD2 E1099K (9B) viability, CellTiter-Glo, 72 h; series mostly up to 44.9 µM; further: nearly all actives have a fitted effect of over 70% in size; further: potency means the concentration at half of the fitted maximal effect
# [2] = Primary qHTS for inhibitors of nuclear receptor binding SET domain protein 2 (NSD2) in an RCH-ACV wild type WT cells (2C) (AID 1645877); conditions: RCH-ACV (leukaemia line) NSD2 WT (2C) viability, CellTiter-Glo, 72 h; series mostly up to 44.9 µM; further: nearly all actives have a fitted effect of over 70% in size; further: potency means the concentration at half of the fitted maximal effect
# [3] = NCATS anti-infectives library activity on HEK293 viability as a counter-qHTS vs the C. elegans viability qHTS (AID 1745854); conditions: HEK293 viability counter-screen; series mostly up to 41.8 µM
# Summary of the method: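 HEK293 cells, 1500 per well, exposed 24 hr at 37C in 5% CO2 to compounds in a 1:5 titration, up to 41.7 uM final. Viability read as CellTiter-Glo luminescence after 10 min at room temperature.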
# Papain (Carica papaya) = Papain (Carica papaya) (UniProt P00784); assay: Primary qHTS assay for inhibitors of the protease papain (AID 1645873); conditions: papain Z-FR-AMC cleavage, AMC fluorescence; series mostly up to 49.8 µM;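 further: papain turnover of Z-FR-AMC read as the AMC fluorescence gain over 10 min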; further: potency means the concentration at half of the fitted maximal effect
# Papain (Carica papaya), sequence (P00784 whole entry, looked up): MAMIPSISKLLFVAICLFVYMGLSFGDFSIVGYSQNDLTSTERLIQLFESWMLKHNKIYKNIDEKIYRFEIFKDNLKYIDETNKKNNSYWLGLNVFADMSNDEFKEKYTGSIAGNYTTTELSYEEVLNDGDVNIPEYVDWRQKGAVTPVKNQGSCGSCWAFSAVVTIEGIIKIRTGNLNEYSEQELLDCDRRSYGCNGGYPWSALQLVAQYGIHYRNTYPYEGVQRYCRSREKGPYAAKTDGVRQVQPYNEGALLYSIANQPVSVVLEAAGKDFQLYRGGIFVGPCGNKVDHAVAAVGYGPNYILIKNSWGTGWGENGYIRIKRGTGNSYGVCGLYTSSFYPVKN
# [4] = biological target: Cytochrome P450 2C9 (Homo sapiens) (UniProt P11712); assay: Cytochrome P450 family 2 subfamily C member 9 (CYP2C9) small molecule antagonists: luciferase biochemical (cell-free) qHTS assay (AID 1645842; active means well fitted curve in the direction sought with a large enough effect in the repeat runs; an effect the other way counts as inactive or inconclusive; further: nearly all actives have a fitted effect of over 55% in size); conditions: P450-Glo CYP2C9 enzyme assay, luciferin luminescence; series mostly up to 57.4 µM
# Cytochrome P450 2C9 (Homo sapiens), sequence (P11712 whole entry, looked up): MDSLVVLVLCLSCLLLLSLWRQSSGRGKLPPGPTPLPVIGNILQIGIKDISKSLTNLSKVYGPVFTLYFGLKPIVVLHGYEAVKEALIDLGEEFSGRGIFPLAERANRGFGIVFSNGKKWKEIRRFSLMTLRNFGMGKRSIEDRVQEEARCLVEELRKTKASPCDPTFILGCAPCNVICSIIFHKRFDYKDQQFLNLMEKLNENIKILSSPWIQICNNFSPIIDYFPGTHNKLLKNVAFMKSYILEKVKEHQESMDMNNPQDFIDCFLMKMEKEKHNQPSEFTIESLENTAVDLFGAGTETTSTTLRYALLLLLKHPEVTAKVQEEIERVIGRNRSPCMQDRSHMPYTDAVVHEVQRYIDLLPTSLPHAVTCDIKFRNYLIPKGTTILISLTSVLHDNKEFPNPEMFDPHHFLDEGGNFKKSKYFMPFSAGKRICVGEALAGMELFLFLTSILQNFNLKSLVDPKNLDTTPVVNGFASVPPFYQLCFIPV
# Summary of the method: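 Luminescence, after 20 min with luciferin detection reagent, reflected CYP2C9 turnover during a 1 h NADPH-driven reaction at 37C. Enzyme-substrate mix contained 0.4% bovine serum albumin and was preincubated with compound 10 min at room temperature.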
# [5] = biological target: Catechol O-methyltransferase (Homo sapiens) (UniProt P21964); assay: Confirmatory Screen for Target Class Profiling of Small Molecule Inhibitors of Methyltransferases (AID 1745852); conditions: MTase-Glo luminescence, SAH detection, recombinant enzyme; measured here: COMT max response; stronger effect = lower value
# Catechol O-methyltransferase (Homo sapiens), sequence (P21964 whole entry, looked up): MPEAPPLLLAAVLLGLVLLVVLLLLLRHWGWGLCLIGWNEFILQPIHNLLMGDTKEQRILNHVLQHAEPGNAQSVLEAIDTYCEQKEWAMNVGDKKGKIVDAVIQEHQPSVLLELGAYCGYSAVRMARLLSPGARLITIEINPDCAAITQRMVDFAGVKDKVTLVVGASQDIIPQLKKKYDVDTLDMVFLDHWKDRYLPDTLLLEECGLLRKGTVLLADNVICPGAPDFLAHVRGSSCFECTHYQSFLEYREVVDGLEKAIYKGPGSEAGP
# [6] = biological target: Guanidinoacetate N-methyltransferase (Homo sapiens) (UniProt Q14353); assay: as above; conditions: MTase-Glo luminescence, SAH detection, recombinant enzyme; activity change, negative = inhibition: at 57.3 µM (top of the series)
# [7] = biological target: Nicotinamide N-methyltransferase (Homo sapiens) (UniProt P40261); assay: as above; conditions: MTase-Glo luminescence, SAH detection, recombinant enzyme; measured here: NNMT max response; stronger effect = lower value
# Nicotinamide N-methyltransferase (Homo sapiens), sequence (P40261 whole entry, looked up): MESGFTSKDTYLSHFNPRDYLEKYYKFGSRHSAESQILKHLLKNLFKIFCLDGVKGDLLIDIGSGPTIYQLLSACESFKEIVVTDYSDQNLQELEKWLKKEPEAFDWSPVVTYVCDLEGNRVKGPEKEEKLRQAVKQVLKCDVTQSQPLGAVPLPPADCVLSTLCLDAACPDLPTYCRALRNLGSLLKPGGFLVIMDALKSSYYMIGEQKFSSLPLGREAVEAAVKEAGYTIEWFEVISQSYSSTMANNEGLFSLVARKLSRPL
# [8] = biological target: Phenylethanolamine N-methyltransferase (Homo sapiens) (UniProt P11086); assay: as above; conditions: MTase-Glo luminescence, SAH detection, recombinant enzyme; measured here: PNMT max response; stronger effect = lower value
# Phenylethanolamine N-methyltransferase (Homo sapiens), sequence (P11086 whole entry, looked up): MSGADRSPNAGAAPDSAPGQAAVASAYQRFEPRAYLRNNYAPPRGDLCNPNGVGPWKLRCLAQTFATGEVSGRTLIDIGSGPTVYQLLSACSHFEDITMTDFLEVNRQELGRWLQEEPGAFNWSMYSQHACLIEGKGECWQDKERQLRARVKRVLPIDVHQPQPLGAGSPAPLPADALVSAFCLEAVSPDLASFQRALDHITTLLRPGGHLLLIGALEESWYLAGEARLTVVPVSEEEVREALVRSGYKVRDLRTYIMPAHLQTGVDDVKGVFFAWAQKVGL
# [9] = biological target: Rap guanine nucleotide exchange factor 3 (Homo sapiens) (UniProt O95398); assay: Confirmatory qHTS for antagonist of cAMP-regulated guanine nucleotide exchange factor 3 (EPAC1) (AID 1645880); conditions: EPAC1 Rap1B-BODIPY-GDP exchange, fluorescence; series mostly up to 115 µM; further: nearly all actives have a fitted effect of over 55% in size
# Rap guanine nucleotide exchange factor 3 (Homo sapiens), sequence (O95398 whole entry, looked up): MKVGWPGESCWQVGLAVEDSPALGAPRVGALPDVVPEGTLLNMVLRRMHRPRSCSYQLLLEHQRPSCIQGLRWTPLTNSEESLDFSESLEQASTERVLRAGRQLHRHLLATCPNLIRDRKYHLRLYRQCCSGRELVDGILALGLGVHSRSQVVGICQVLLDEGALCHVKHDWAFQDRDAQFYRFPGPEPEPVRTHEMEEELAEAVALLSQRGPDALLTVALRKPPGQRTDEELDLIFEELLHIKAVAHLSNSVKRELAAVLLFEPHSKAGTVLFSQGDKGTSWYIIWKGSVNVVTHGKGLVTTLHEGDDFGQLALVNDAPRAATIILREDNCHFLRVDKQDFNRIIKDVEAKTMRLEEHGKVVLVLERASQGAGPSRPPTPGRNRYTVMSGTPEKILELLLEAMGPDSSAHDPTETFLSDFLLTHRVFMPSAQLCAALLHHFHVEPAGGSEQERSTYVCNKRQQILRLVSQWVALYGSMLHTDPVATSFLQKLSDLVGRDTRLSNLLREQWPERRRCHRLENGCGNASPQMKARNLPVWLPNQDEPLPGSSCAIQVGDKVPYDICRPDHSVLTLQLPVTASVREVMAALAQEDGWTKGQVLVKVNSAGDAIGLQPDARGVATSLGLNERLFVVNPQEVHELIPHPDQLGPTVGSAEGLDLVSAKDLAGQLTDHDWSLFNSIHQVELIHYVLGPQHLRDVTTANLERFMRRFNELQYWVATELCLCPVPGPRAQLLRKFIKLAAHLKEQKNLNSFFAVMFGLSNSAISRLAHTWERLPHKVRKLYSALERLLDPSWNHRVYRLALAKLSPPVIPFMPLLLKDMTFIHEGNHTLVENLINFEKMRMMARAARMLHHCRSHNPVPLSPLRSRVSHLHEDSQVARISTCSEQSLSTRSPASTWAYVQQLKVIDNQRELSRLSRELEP
# Summary of the method: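 Nucleotide exchange uses 100 nM EPAC1, 250 nM RAP1B-BODIPY-GDP and 50 uM GDP, with compounds in a concentration-titration series. After 5 min at room temperature, fluorescence (480 nm ex/540 nm em) is read every 5 min for 30 min. Data are normalized to control ATA and DMSO.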
# [10] = biological target: Rap guanine nucleotide exchange factor 3 (Homo sapiens) (UniProt O95398); assay: Confirmatory qHTS for agonist of cAMP-regulated guanine nucleotide exchange factor 3 (EPAC1) (AID 1645881); conditions: EPAC1 Rap1B BODIPY-GDP exchange fluorescence, 100% = cAMP control response; series mostly up to 154 µM;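 further: EPAC1 catalysed release of BODIPY-GDP from Rap1B seen as fluorescence loss; nearly all actives have a fitted effect of over 75% in size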
# [11] = biological target: Rap guanine nucleotide exchange factor 4 (Homo sapiens) (UniProt Q8WZA2); assay: Confirmatory qHTS for agonist of cAMP-regulated guanine nucleotide exchange factor 4 (EPAC2) (AID 1645884); conditions: EPAC2 GEF activity, Rap1B-BODIPY-GDP fluorescence, percent relative to cAMP agonist control; series mostly up to 154 µM;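 further: nucleotide exchange releases bodipy-GDP from Rap1 and this lowers its fluorescence; nearly all actives have a fitted effect of over 65% in size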
# Rap guanine nucleotide exchange factor 4 (Homo sapiens), sequence (Q8WZA2 whole entry, looked up): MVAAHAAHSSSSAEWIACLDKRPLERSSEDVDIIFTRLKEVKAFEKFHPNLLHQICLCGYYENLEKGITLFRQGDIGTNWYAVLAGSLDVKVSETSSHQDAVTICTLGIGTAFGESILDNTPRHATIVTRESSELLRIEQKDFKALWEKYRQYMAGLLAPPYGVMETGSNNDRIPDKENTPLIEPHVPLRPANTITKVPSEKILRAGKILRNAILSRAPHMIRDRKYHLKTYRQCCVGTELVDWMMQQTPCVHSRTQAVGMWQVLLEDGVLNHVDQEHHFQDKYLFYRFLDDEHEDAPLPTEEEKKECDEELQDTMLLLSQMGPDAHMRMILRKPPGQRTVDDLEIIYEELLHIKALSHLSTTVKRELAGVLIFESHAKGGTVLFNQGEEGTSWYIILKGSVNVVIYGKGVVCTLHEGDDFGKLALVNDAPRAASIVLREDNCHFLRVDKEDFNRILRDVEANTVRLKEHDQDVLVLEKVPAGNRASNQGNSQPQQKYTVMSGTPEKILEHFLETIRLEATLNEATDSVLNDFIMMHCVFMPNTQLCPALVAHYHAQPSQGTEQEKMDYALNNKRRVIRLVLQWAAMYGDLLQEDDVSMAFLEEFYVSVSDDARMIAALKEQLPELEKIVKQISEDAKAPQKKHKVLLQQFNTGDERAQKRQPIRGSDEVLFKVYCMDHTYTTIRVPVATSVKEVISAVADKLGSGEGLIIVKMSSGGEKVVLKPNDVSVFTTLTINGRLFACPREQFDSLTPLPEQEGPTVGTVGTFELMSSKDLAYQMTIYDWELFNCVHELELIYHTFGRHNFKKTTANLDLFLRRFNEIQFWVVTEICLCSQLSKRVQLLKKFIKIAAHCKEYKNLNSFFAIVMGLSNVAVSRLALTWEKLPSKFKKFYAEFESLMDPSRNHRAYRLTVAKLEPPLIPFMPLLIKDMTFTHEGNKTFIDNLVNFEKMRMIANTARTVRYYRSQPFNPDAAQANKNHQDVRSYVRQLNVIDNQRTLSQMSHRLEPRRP
# [12] = biological target: Rap guanine nucleotide exchange factor 4 (Homo sapiens) (UniProt Q8WZA2); assay: Confirmatory qHTS for antagonist of cAMP-regulated guanine nucleotide exchange factor 4 (EPAC2) (AID 1645885); conditions: EPAC2 Rap1B-BODIPY-GDP exchange fluorescence, biochemical; series mostly up to 114 µM; further: nearly all actives have a fitted effect of over 25% in size
# [13] = biological target: N-terminal Xaa-Pro-Lys N-methyltransferase 1 (Homo sapiens) (UniProt Q9BV86); assay: Confirmatory qHTS for Inhibitors of N-terminal methyltransferase 1 (NTMT1): MTaseGlo Assay (AID 1645874); conditions: NTMT1 enzyme, MTase-Glo SAH luminescence; series mostly up to 51.5 µM;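 further: luminescence from SAH made as NTMT1 methylates SPKRIA peptide using SAM; nearly all actives have a fitted effect of over 65% in size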
# N-terminal Xaa-Pro-Lys N-methyltransferase 1 (Homo sapiens), sequence (Q9BV86 whole entry, looked up): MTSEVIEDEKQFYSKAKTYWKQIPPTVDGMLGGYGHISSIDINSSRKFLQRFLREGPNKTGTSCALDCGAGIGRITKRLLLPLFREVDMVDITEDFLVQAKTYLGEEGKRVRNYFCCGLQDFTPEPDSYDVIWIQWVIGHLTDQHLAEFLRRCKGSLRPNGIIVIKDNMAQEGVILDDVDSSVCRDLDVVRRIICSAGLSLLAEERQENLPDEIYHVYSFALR
# Summary of the method: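 NTMT1 (125 nM) preincubated 15 min with compound and 100 uM SAM, then 1 uM SPKRIA peptide added for 30 min at room temperature. SAH detected by MTase-Glo luminescence; normalized to no-enzyme and DMSO controls, fitted to 4-parameter Hill.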
compound,measurement,setting,value
CCN(C)C(=O)Oc1cccc([C@H](C)N(C)C)c1,Potency,[1],inactive
same,Potency,[2],inactive
O=C(N[C@H](CO)[C@H](O)c1ccc([N+](=O)[O-])cc1)C(Cl)Cl,Potency,[3],inactive
Cc1ccc(S(=O)(=O)N[C@@H](Cc2ccccc2)C(=O)CCl)cc1,Potency,Papain (Carica papaya),inactive
same,Potency,[1],13.2 µM (active)
same,Potency,[2],11.8 µM (active)
COc1cc2nc(N3CCCN(C)CC3)nc(NC3CCN(Cc4ccccc4)CC3)c2cc1OC,Potency,Papain (Carica papaya),25.1 µM (active)
same,Potency,[1],4.17 µM (active)
same,Potency,[2],2.63 µM (active)
NC(=O)c1cccc(N)c1,Potency,[1],inactive
same,Potency,[2],inactive
same,Potency,[3],inactive
OC(Cn1cncn1)(Cn1cncn1)c1ccc(F)cc1F,Potency,[1],inactive
same,Potency,[2],inactive
CN(CCOc1ccc(CC2SC(=O)NC2=O)cc1)c1ccccn1 (stereo not given),Potency,[1],inactive
same,Potency,[2],inactive
C[C@]12C=CC(=O)C=C1CC[C@@H]1[C@@H]2C(=O)C[C@@]2(C)[C@H]1CC[C@]2(O)C(=O)CO,Potency,[1],inactive
same,Potency,[2],inactive
Oc1c(Cl)cc(Cl)c2cccnc12,Potency,[1],3.76 µM (active)
same,Potency,[2],3.32 µM (active)
CC1CC2C3CCC4=CC(=O)C=C[C@]4(C)[C@@]3(F)[C@@H](O)C[C@]2(C)[C@@]1(O)C(=O)CO (stereo not given in full),Potency,Papain (Carica papaya),inactive
O=S(=O)(c1cccc2cnccc12)N1CCCNCC1,Potency,[4],inactive
same,Potency,[1],inactive
same,Potency,[3],inactive
CCn1cc(C(=O)O)c(=O)c2cc(F)c(N3CCN(C)CC3)cc21,Potency,[1],inactive
same,Potency,[2],inactive
Cc1onc(-c2ccccc2Cl)c1C(=O)N[C@@H]1C(=O)N2[C@@H]1SC(C)(C)[C@@H]2C(=O)O,Potency,[1],inactive
same,Potency,[2],inactive
CC1=C(C(=O)O)N2C(=O)[C@@H](NC(=O)C(N)c3ccccc3)[C@H]2SC1 (stereo not given in full),Potency,Papain (Carica papaya),inactive
CCCCS(=N)(=O)CCC(N)C(=O)O (stereo not given),Potency,Papain (Carica papaya),inactive
same,Potency,[1],inactive
same,Potency,[2],inactive
CCCN[C@H]1CCc2nc(N)sc2C1,Potency,[1],inactive
same,Potency,[2],inactive
NC1(c2ccc(-c3nc4ccn5c(=O)[nH]nc5c4cc3-c3ccccc3)cc2)CCC1,Potency,[1],21.1 nM (active) and 64.9 nM (active) and 166 nM (active)
same,Potency,[2],21.1 nM (active) and 81.7 nM (active) and 332 nM (active)
same,activity,[5],-9.12%
same,"activity change, negative = inhibition",[6],-8.7%
same,activity,[7],-25.8%
same,activity,[8],-8.08%
NC(=O)c1ccc2[nH]ccc2c1,Potency,Papain (Carica papaya),inactive
same,Potency,[1],inactive
same,Potency,[2],inactive
Cc1cccc(N(C)C(=S)Oc2ccc3ccccc3c2)c1,Potency,[1],inactive
same,Potency,[2],inactive and 14.8 µM (active)
same,outcome,[9],inactive
same,outcome,[10],inactive
same,outcome,[11],inactive
same,outcome,[12],inactive
OCc1ccc(-c2nn(Cc3ccccc3)c3ccccc23)o1,Potency,Papain (Carica papaya),25.1 µM (active)
same,Potency,[1],3.72 µM (active)
same,Potency,[2],4.17 µM (active)
CC[C@H](C)C(=O)O[C@H]1C[C@@H](C)C=C2C=C[C@H](C)[C@H](CC[C@@H]3C[C@@H](O)CC(=O)O3)[C@H]21,Potency,[1],16.8 µM (active) and 10.5 µM (active)
same,Potency,[2],8.33 µM (active)
CC(=O)[C@H]1CC[C@H]2[C@@H]3CCC4=CC(=O)CC[C@]4(C)[C@H]3CC[C@]12C,Potency,Papain (Carica papaya),inactive
C#CCN[C@@H]1CCc2ccccc21,Potency,[4],inactive
same,Potency,[1],inactive
same,Potency,[2],inactive
CCOC(=O)[C@H](CCc1ccccc1)N[C@H]1CCc2ccccc2N(CC(=O)O)C1=O,Potency,[1],inactive
same,Potency,[2],inactive
CC[C@H](NC(C)C)[C@H](O)c1ccc(O)c2[nH]c(=O)ccc12,Potency,[4],inactive
same,Potency,[1],inactive
same,Potency,[2],inactive
CC1=NN(c2ccccc2)C(=O)C1,Potency,[1],inactive
same,Potency,[2],inactive
CCc1cc(C(N)=S)ccn1,Potency,[13],inactive
same,Potency,[1],inactive
same,Potency,[2],inactive
CC(C)Cn1cnc2c(N)nc3ccccc3c21,Potency,[4],inactive
same,Potency,[1],inactive
same,Potency,[2],inactive
same,Potency,[3],inactive
CCN1CCCC1CNC(=O)c1cc(S(N)(=O)=O)ccc1OC (stereo not given),Potency,Papain (Carica papaya),inactive
CC(C)OC(=O)C(C(=O)OC(C)C)=C1SC=CS1,Potency,[1],inactive
same,Potency,[2],inactive
